Results published in PubChem BioAssay (NCATS).
Values joined by “and” are separate entries in the source; they are usually repeats but may differ in a detail not shown here. Identical values can stand only once. Results filed as inconclusive are left out. More than one record can exist for a structure, and the calls need not agree. Active and inactive are the calls of the source. Unless noted, calls follow the shape of the full dose curve.

Tests used:
[1] = molecular target: Bile acid receptor (Homo sapiens) (UniProt Q96RI1); assay: qHTS assay for small molecule agonists of farnesoid X receptor signaling (AID 588527); details: HEK293T FXR-UAS-bla, beta-lactamase ratio, 16 h; stronger effect = higher value;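 also: 0% = vehicle basal and 100% = reference agonist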
Chain of Bile acid receptor (Homo sapiens) (Q96RI1 whole entry, looked up): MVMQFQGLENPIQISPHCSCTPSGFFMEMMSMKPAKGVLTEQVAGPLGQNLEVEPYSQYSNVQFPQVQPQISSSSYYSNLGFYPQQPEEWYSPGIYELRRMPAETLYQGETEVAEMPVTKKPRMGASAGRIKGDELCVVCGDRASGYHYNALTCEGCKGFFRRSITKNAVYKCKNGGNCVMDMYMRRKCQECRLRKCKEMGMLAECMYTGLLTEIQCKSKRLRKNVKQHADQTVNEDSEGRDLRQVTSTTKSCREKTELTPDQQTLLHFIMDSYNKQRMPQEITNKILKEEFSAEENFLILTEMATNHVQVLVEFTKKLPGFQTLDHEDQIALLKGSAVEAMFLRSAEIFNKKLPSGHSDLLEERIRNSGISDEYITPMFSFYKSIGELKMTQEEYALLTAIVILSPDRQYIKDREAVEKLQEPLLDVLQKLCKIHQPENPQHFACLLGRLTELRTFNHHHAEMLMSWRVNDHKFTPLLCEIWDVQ
Outline: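 FXR-UAS-bla HEK293T cells (10% dialyzed FBS) preincubated 5-7 h at 37 C, then compounds at up to 92 uM for 16 h at 37 C. CCF4 beta-lactamase read-out after 2 h RT. Normalized to chenodeoxycholic acid (100 uM) and DMSO; Hill fit gave EC50 and efficacy.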

[2] = molecular target: Bile acid receptor (Homo sapiens) (UniProt Q96RI1); assay: qHTS assay for small molecule antagonists of farnesoid X receptor signaling (AID 588526); details: HEK293T FXR-UAS-bla, beta-lactamase ratio, antagonist mode; series mostly up to 76.7 µM; also: % is scaled to controls: 0 for no effect and ±100 for the full control effect
Outline: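 Antagonist mode: titrated compounds tested against chenodeoxycholic acid stimulation (normalized to 50 uM CDCA and DMSO) in GeneBLAzer HEK293T cells for 16 h. Beta-lactamase read by CCF4 fluorescence; IC50 from Hill fits.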

[3] = qHTS assay for small molecule antagonists of retinoid X receptor alpha signaling (AID 588546; active = well fitted inhibition curve with a large enough effect in the signal ratio, with a control signal flat, not every such curve was filed as active; the % refers to the signal ratio; also: potency is read from the fitted curve at half-maximal effect); details: HEK293T RXRa-UAS-bla, beta-lactamase ratio, antagonist mode; measured here: W530 green channel, cytotoxicity proxy
Outline: (§1)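 Beta-lactamase reporter inhibition, read as CCF4 fluorescence ratio (ex 405, em 460/530 nm) after 2 h at RT. HEK293T UAS-bla cells, 2500/well, were stimulated with 9-cis-RA at 500 or 100 nM final alongside test compound for 18 h at 37 C.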

[4] = molecular target: Retinoic acid receptor RXR-alpha (Homo sapiens) (UniProt P19793); assay: as above; details: HEK293T RXRa-UAS-bla, beta-lactamase ratio, antagonist mode
Chain of Retinoic acid receptor RXR-alpha (Homo sapiens) (P19793 whole entry, looked up): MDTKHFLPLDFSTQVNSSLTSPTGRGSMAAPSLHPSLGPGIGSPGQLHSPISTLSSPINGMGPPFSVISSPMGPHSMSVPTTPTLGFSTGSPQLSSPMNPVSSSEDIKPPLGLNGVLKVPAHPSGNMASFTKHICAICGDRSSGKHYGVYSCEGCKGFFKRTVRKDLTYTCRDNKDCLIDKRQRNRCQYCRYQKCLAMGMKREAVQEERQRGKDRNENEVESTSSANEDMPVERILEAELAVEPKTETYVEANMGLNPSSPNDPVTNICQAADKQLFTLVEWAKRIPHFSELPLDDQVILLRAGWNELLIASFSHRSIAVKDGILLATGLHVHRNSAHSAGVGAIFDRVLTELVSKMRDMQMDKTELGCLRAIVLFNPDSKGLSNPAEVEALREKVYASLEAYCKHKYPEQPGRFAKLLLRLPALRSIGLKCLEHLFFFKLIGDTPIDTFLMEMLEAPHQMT
Outline: as §1

[5] = molecular target: Estrogen receptor (Homo sapiens) (UniProt P03372); assay: qHTS assay for small molecule antagonists of estrogen receptor alpha signaling (AID 588513; active = well fitted curve in the direction sought with a large enough effect in the signal ratio, with a control signal flat, not every such curve was filed as active; the % refers to the signal ratio; also: % is scaled to controls: 0 for no effect and ±100 for the full control effect); details: ER-alpha-UAS-bla HEK293, beta-lactamase ratio, antagonist mode; series mostly up to 76.9 µM
Chain of Estrogen receptor (Homo sapiens) (P03372 whole entry, looked up): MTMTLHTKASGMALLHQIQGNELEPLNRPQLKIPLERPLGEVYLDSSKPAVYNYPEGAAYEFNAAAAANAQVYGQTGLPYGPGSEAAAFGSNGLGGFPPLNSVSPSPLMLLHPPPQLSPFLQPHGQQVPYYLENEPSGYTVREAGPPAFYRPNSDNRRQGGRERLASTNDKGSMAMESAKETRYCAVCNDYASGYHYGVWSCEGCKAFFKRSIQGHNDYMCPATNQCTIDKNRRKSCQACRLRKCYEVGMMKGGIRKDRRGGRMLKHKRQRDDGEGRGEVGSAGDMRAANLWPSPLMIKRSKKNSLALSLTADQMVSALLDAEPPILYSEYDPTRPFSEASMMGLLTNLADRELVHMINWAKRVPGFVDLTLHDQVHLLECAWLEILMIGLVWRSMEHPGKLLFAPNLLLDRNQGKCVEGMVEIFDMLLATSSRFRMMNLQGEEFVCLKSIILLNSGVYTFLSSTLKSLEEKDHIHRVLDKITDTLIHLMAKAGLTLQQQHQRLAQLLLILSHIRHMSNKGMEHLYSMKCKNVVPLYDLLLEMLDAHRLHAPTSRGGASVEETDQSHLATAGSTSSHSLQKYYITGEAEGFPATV
Outline: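 ER-alpha-UAS-bla GripTite HEK 293 cells in 2% charcoal/dextran-treated FBS medium; compounds titrated (1:2, duplicate), then stimulated with 0.5 nM 17-beta-estradiol for 18 h at 37C. CCF4 beta-lactamase fluorescence; Hill-fit IC50 and efficacy.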

[6] = molecular target: Estrogen receptor (Homo sapiens) (UniProt P03372); assay: qHTS assay for small molecule agonists of estrogen receptor alpha signaling (AID 588514); details: ER-alpha-UAS-bla HEK293, beta-lactamase ratio, 18 h; series mostly up to 76.8 µM;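 also: 0% = vehicle only and 100% = reference agonist; nearly all actives have a fitted effect of over 70% in size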
Outline: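 Read-out: CCF4 fluorescence from a beta-lactamase reporter in ER-alpha-UAS-bla HEK 293 cells after 18 hrs of compound exposure at 37 C. Normalized to 20 nM 17-beta-estradiol (100%) and DMSO (0%).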

[7] = molecular target: Peroxisome proliferator-activated receptor delta (Homo sapiens) (UniProt Q03181); assay: qHTS assay for small molecule agonists of peroxisome proliferator-activated receptor delta signaling (AID 588534); details: HEK293T PPARdelta-UAS-bla, beta-lactamase ratio, 18 h; series mostly up to 76.7 µM;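 also: 0% = DMSO basal wells and 100% = positive control agonist at 10 µM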
Chain of Peroxisome proliferator-activated receptor delta (Homo sapiens) (Q03181 whole entry, looked up): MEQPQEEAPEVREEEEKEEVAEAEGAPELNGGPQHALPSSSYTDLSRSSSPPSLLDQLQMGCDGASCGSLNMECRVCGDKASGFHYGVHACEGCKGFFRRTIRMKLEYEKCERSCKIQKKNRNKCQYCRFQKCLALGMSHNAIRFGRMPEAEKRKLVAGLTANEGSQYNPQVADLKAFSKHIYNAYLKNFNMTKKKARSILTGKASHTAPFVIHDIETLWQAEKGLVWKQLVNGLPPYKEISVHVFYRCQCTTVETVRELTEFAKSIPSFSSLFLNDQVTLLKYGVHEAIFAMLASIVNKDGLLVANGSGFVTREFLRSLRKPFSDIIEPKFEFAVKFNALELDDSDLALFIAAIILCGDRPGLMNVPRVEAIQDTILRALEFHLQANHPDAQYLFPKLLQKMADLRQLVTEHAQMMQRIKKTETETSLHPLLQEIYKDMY
Outline: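 Titration series tested in agonist mode on beta-lactamase reporter cells; 18 hrs at 37 C after a 5 hr pre-incubation. Readout: CCF4 fluorescence, 2 hrs RT. Hill equation gives EC50 and maximal response.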

[8] = qHTS assay for small molecule antagonists of peroxisome proliferator-activated receptor delta signaling (AID 588535; active = well fitted inhibition curve with a large enough effect in the signal ratio, with a control signal flat, not every such curve was filed as active; the % refers to the signal ratio;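 as to max response: cells co-treated with a PPAR-delta agonist as stimulator during compound exposure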); details: HEK293T PPARd-UAS-bla, beta-lactamase FRET ratio, 18 h; 460 nm channel
Outline: (§2)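 Beta-lactamase reporter read-out (405 nm excitation, 460/530 nm emission) after CCF4 loading for 2 hrs at RT. HEK293T PPAR-delta-UAS-bla cells, 2% charcoal/dextran FBS, compounds for 18 hrs at 37 C. Hill fit gave IC50 and efficacy.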

[9] = molecular target: Peroxisome proliferator-activated receptor delta (Homo sapiens) (UniProt Q03181); assay: as above; details: HEK293T PPARd-UAS-bla, beta-lactamase FRET ratio, 18 h; series mostly up to 76.7 µM
Outline: as §2

[10] = molecular target: Peroxisome proliferator-activated receptor gamma (Homo sapiens) (UniProt P37231); assay: qHTS assay for small molecule agonists of peroxisome proliferator-activated receptor gamma signaling (AID 588536; active = well fitted curve in the direction sought with a large enough effect in the signal ratio, with a control signal flat, not every such curve was filed as active; the % refers to the signal ratio;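 also: 0% = DMSO basal wells and 100% = rosiglitazone at 2 µM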); details: HEK293 PPARg-UAS-bla, beta-lactamase ratio, 16 h, percent of rosiglitazone response, DMSO as zero; series mostly up to 76.7 µM
Chain of Peroxisome proliferator-activated receptor gamma (Homo sapiens) (P37231 whole entry, looked up): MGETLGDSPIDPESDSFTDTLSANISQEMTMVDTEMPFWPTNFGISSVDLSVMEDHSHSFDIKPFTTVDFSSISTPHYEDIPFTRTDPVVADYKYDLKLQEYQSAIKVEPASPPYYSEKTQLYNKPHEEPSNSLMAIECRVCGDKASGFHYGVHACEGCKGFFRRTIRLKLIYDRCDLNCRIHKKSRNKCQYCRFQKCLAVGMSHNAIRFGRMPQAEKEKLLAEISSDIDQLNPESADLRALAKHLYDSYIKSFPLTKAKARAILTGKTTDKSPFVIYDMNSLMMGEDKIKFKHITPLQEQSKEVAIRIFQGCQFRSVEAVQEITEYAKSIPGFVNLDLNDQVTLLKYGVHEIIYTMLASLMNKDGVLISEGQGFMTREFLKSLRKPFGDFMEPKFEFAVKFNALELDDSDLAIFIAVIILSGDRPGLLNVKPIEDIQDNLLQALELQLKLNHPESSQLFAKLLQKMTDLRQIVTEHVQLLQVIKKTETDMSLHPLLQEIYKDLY
Outline: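 Cells were plated and held 6–6.5 h at 37 C, then compounds were added as a titration series. After a further 16 h, CCF4 dye was loaded for 2 h at room temperature and emission at 460/530 nm recorded.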

[11] = molecular target: Peroxisome proliferator-activated receptor gamma (Homo sapiens) (UniProt P37231); assay: qHTS assay for small molecule antagonists of peroxisome proliferator-activated receptor gamma signaling (AID 588537; active = well fitted inhibition curve with a large enough effect in the signal ratio, with a control signal flat, not every such curve was filed as active; the % refers to the signal ratio; also: potency is read from the fitted curve at half-maximal effect); details: HEK293 PPARg-UAS-bla, beta-lactamase ratio, antagonist mode; series mostly up to 76.8 µM
Outline: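 Read-out: CCF4 fluorescence (ex 405, em 460/530 nm) after 2 h at RT. Cells were HEK293 carrying a UAS-bla reporter and treated 16 h at 37 C with compound plus rosiglitazone (50 nM final). Normalized to rosiglitazone and DMSO.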

[12] = molecular target: Vitamin D3 receptor (Homo sapiens) (UniProt P11473); assay: qHTS assay for small molecule antagonists of vitamin D receptor signaling (AID 588541); details: HEK293T VDR-UAS-bla, beta-lactamase ratio, antagonist mode; series mostly up to 76.7 µM;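 also: receptor activated by calcitriol during compound treatment; % is scaled to controls: 0 for no effect and ±100 for the full control effect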
Chain of Vitamin D3 receptor (Homo sapiens) (P11473 whole entry, looked up): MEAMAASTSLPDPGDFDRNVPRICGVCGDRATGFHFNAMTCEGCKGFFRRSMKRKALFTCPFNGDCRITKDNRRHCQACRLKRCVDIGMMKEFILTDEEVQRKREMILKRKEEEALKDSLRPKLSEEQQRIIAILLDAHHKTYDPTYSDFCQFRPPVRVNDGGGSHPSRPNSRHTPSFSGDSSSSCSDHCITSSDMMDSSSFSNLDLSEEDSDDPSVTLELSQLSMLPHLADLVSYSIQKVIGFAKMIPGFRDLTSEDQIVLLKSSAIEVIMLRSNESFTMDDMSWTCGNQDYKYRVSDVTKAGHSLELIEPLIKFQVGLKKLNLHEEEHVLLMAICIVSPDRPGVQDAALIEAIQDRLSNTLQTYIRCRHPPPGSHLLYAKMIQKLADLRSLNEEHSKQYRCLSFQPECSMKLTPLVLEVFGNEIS
Outline: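 VDR-UAS-bla HEK293T cells in 2% charcoal-stripped FBS were stimulated with 1-alpha,25-dihydroxyvitamin D3 (3 nM final) plus compound for 16 h at 37 C. The beta-lactamase CCF4 readout was normalized to 50 nM agonist and DMSO, and Hill fits gave IC50.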

[13] = molecular target: Vitamin D3 receptor (Homo sapiens) (UniProt P11473); assay: qHTS assay for small molecule agonists of vitamin D receptor signaling (AID 588543); details: HEK293T VDR-UAS-bla, beta-lactamase ratio, 16 h; series mostly up to 76.8 µM;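 also: 0% = DMSO basal and 100% = reference agonist control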
Outline: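 VDR-UAS-bla HEK293T cells, 2000/well, 2% charcoal-stripped FBS; compound titration 16 h at 37 C; CCF4 beta-lactamase ratio read. Normalized to 50 nM 1-alpha,25-dihydroxyvitamin D3 (100%) and DMSO; Hill fit gives EC50, efficacy.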

[14] = qHTS assay for small molecule agonists of retinoid X receptor alpha signaling (AID 588544); details: HEK293T RXRa-UAS-bla, beta-lactamase reporter, 18 h; 530 nm emission
[15] = molecular target: Thyroid hormone receptor beta (Homo sapiens) (UniProt P10828); assay: qHTS assay for small molecule agonists of thyroid hormone receptor beta signaling (AID 588545); details: TR-UAS-bla GripTite HEK 293, beta-lactamase ratio, agonist mode, 18 h, percent of T3 response, DMSO as zero; series mostly up to 76.7 µM;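 also: 0% = DMSO only and 100% = 10 nM T3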
Outline: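 Beta-lactamase reporter activity under TR response element control is measured in HEK 293 cells after 18 hrs compound exposure. Signal is ratiometric CCF4 fluorescence, 460/530 nm.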

[16] = molecular target: Thyroid hormone receptor beta (Homo sapiens) (UniProt P10828); assay: qHTS assay for small molecule antagonists of thyroid hormone receptor beta signaling (AID 588547; active = well fitted inhibition curve with a large enough effect in the signal ratio, with a control signal flat, not every such curve was filed as active; the % refers to the signal ratio;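 also: cells stimulated with 0.4 nM T3 agonist during compound exposure; % is scaled to controls: 0 for no effect and ±100 for the full control effect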); details: TR-UAS-bla HEK293, beta-lactamase ratio, antagonist mode, 18 h
Outline: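 TR-UAS-bla GripTite HEK293 cells in 2% charcoal/dextran FBS medium; compounds 0.59 nM to 92 uM with T3 at 0.4nM final, 18 h at 37 C. Beta-lactamase read by CCF4 fluorescence (460/530 nm); Hill fits gave IC50 and efficacy.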

[17] = molecular target: Glucocorticoid receptor (Homo sapiens) (UniProt P04150); assay: qHTS assay for small molecule agonists of glucocorticoid receptor signaling (AID 588532; active = well fitted curve in the direction sought with a large enough effect in the signal ratio, with a control signal flat; the % refers to the signal ratio;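 also: 100% = dexamethasone at 0.1 µM and 0% = DMSO only wells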); details: HeLa MMTV-bla, beta-lactamase ratio, agonist, 18 h; stronger effect = higher value; percent of dexamethasone control, DMSO zero
Chain of Glucocorticoid receptor (Homo sapiens) (P04150 whole entry, looked up): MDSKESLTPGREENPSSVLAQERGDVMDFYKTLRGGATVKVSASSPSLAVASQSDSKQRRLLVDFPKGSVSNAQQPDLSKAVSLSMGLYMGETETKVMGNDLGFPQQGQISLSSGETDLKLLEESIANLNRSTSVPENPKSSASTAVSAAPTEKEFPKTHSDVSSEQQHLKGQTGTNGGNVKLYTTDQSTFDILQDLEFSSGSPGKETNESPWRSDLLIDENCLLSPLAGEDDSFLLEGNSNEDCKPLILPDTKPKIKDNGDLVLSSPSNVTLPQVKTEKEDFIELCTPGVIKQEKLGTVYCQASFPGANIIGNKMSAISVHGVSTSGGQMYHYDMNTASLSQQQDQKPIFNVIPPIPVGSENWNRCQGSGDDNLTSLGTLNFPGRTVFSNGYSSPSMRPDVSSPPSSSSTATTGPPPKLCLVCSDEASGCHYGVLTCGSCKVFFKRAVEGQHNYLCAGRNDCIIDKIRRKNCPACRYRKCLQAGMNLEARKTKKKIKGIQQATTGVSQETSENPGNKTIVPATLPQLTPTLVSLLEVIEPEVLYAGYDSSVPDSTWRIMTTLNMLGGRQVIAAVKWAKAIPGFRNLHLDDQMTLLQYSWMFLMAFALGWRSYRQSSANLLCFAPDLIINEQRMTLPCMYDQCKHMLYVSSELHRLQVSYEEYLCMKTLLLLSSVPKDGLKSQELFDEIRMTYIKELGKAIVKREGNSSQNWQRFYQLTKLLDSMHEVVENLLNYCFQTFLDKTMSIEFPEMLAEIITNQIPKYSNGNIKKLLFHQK
Outline: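 MMTV-bla HeLa beta-lactamase reporter cells in 1% charcoal/dextran FBS medium, compounds up to 92 uM for 18 h at 37 C, CCF4 readout; normalized to 0.1 uM dexamethasone (100%), EC50 and efficacy from Hill fits.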

[18] = molecular target: Glucocorticoid receptor (Homo sapiens) (UniProt P04150); assay: qHTS assay for small molecule antagonists of glucocorticoid receptor signaling (AID 588533; active = well fitted inhibition curve with a large enough effect in the signal ratio, with a control signal flat, not every such curve was filed as active; the % refers to the signal ratio; also: % is scaled to controls: 0 for no effect and ±100 for the full control effect); details: HeLa MMTV-bla, GRE beta-lactamase ratio, antagonist mode, 18 h; series mostly up to 76.8 µM
Outline: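 Antagonist-mode qHTS: compound titrations added to GRE-bla HeLa cells, then dexamethasone 2 nM final; 18 h, 37 C. CCF4 FRET fluorescence normalized to dexamethasone and DMSO; IC50 from Hill fit.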

[19] = molecular target: Androgen receptor (Homo sapiens) (UniProt P10275); assay: qHTS assay for small molecule agonists of androgen receptor signaling (AID 588515; active = well fitted curve in the direction sought with a large enough effect in the signal ratio, with a control signal flat; the % refers to the signal ratio; also: % is scaled to controls: 0 for no effect and ±100 for the full control effect); details: AR-UAS-bla HEK293, beta-lactamase ratio, agonist 16 h; stronger effect = higher value
Chain of Androgen receptor (Homo sapiens) (P10275 whole entry, looked up): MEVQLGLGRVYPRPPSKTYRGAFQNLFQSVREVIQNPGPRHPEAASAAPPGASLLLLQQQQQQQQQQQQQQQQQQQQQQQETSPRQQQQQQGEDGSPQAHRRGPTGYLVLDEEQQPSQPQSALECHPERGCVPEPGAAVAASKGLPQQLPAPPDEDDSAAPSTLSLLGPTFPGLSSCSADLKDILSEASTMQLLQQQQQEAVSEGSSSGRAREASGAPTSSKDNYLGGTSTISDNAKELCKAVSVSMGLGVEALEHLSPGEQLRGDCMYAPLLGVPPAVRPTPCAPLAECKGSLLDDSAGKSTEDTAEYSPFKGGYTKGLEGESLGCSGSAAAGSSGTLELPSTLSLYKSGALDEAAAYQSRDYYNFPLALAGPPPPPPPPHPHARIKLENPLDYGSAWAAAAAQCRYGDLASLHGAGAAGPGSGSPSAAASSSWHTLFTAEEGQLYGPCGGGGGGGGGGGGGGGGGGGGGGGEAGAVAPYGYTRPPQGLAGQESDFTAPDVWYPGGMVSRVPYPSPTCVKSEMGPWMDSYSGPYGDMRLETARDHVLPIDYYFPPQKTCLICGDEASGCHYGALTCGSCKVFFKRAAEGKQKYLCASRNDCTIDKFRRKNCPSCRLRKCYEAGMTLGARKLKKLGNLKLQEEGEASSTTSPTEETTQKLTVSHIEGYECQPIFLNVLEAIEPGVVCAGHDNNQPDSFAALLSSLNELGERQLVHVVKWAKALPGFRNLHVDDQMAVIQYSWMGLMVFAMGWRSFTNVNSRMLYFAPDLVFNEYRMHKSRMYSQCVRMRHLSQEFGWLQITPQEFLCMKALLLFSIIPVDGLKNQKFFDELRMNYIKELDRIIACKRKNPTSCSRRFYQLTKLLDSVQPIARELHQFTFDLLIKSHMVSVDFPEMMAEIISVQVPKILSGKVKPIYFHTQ
Outline: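 Stimulation of an AR-responsive β-lactamase reporter in GripTite HEK293 cells was measured after 16 h compound exposure at 37 °C, via CCF4 fluorescence after 2 h RT. EC50 from Hill fits, normalized to R1881 at 30 nM.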

[20] = molecular target: Androgen receptor (Homo sapiens) (UniProt P10275); assay: qHTS assay for small molecule antagonists of androgen receptor signaling (AID 588516; active = well fitted curve in the direction sought with a large enough effect in the signal ratio, with a control signal flat, not every such curve was filed as active; the % refers to the signal ratio; also: % is scaled to controls: 0 for no effect and ±100 for the full control effect); details: AR-UAS-bla HEK293, beta-lactamase ratio, antagonist mode, 16 h; series mostly up to 76.8 µM
Outline: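 AR-UAS-bla GripTite HEK 293 cells (2000/well) treated with compound titrations plus 10 nM R1881 for 16 h at 37C. Beta-lactamase read by CCF4 FRET (460/530 nm); IC50 from Hill fits, normalized to R1881 and DMSO control wells.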

## COc1ccc(Cl)cc1C(=O)NCCc1ccc(S(=O)(=O)NC(=O)NC2CCCCC2)cc1
[1]
  activation: 0.916% (inactive)

## Cc1cc(SCc2sc(-c3ccc(C(F)(F)F)c(F)c3)nc2C)ccc1OCC(=O)O
[2]
  Potency: inactive
[1]
  activation: -2.28% (inactive)
[3]
  max response: 25.2%
[4]
  max response: -3.24% (inactive)

## Oc1ccccc1-c1ccccc1
[5]
  outcome: inactive
[6]
  Potency: inactive
[7]
  outcome: inactive
[8]
  max response: -47.4% and 9.69% and -13.4%
[9]
  outcome: inactive
[10]
  outcome: inactive
[11]
  Potency: 39.8 µM (active) and inactive
[12]
  outcome: inactive
[13]
  outcome: inactive
[14]
  max response: 9.97% and -12.1% and -6.9%
[15]
  outcome: inactive
[3]
  max response: -4.16% and -11.3% and -6.05%
[4]
  max response: 10.1% (inactive) and -5.66% (inactive) and 6.56% (inactive)
[16]
  activity change % (negative = inhibition): 19.4% (inactive) and 13.4% (inactive)

## C[C@]12CCC(=O)C(O)=C1CC[C@@H]1[C@@H]2CC[C@]2(C)C(=O)CC[C@@H]12
[5]
  outcome: inactive
[17]
  activation: 2.34% (inactive)
[18]
  Potency: inactive
[10]
  outcome: inactive
[11]
  Potency: inactive
[12]
  outcome: inactive
[13]
  outcome: inactive
[14]
  max response: 21.6%
[3]
  max response: 17.4%
[4]
  max response: 13.8% (inactive)
[16]
  activity change % (negative = inhibition): 9.32% (inactive)

## CCn1cc(C(=O)O)c(=O)c2ccc(C)nc21
[6]
  Potency: inactive
[1]
  activation: -0.319% (inactive) and 0.585% (inactive)
[8]
  max response: 27.2%
[9]
  outcome: inactive
[14]
  max response: 24.5%

## C=C(C)[C@H]1Cc2c(ccc3c2O[C@@H]2COc4cc(OC)c(OC)cc4[C@@H]2C3=O)O1
[1]
  activation: -1.33% (inactive)
[17]
  activation: -11.8% (inactive)
[11]
  Potency: 44.7 µM (active)
[15]
  outcome: inactive
[3]
  max response: 12.4%
[4]
  Potency: 20 µM (active)

## Clc1ccc(COC(Cn2ccnc2)c2ccc(Cl)cc2Cl)cc1 (stereo not drawn)
[6]
  Potency: inactive
[1]
  activation: 9.99% (inactive)
[17]
  activation: 9.41% (inactive)
[7]
  outcome: inactive

## Oc1ccc(Cl)cc1Cc1ccccc1
[19]
  activation: -12.3% (inactive)
[20]
  outcome: inactive
[17]
  activation: -0.163% (inactive) and -0.754% (inactive)
[18]
  Potency: inactive
[7]
  outcome: inactive
[8]
  max response: 28.1% and 8.37%
[9]
  outcome: inactive
[10]
  outcome: inactive
[14]
  max response: -11.5% and -1.88%
[15]
  outcome: inactive
[3]
  max response: -5.58%
[4]
  max response: -16.2% (inactive)
[16]
  activity change % (negative = inhibition): -6.58% (inactive) and 9.11% (inactive)
